Experimental data as given in the supplement of paper PMC6555819.

What was measured:
Assay in all cases: PBM binding z-score (relative to random genomic background probes); higher = stronger binding; sequences stand for … in GC…GCGATTGACAGCGTAGAATGAAGG
[1] = tested on: PPARg:RXRa DBDmut IVT, anti-RXR (DBD mutation: RXRa K156A/R161A, NR concentration 270 nM, RXRa partner concentration 90 nM)
Procedure, shortened: (§1)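 Ligand-free nuclear receptor dimers were bound for 1 h to custom Agilent 4×180K protein-binding microarrays. Detection used antibodies against each partner (one per run). Binding z-scores rest on regression-normalized fluorescence, with random background probes as the reference.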

[2] = tested on: PPARg:RXRa IVT, anti-PPARg (NR concentration 270 nM, RXRa partner concentration 90 nM)
Procedure, shortened: as §1

[3] = tested on: PPARg homodimer (NR concentration 180 nM)
Procedure, shortened: as §1

[4] = tested on: PXR:RXRa (NR concentration 270 nM, RXRa partner concentration 90 nM)
Procedure, shortened: as §1

[5] = tested on: PXR homodimer (NR concentration 270 nM)
Procedure, shortened: as §1

[6] = tested on: RARa:RXR (NR concentration 270 nM, RXRa partner concentration 90 nM)
Procedure, shortened: as §1

[7] = tested on: RARa homodimer (NR concentration 270 nM)
Procedure, shortened: as §1

[8] = tested on: RARb:RXRa (NR concentration 270 nM, RXRa partner concentration 90 nM)
Procedure, shortened: as §1

[9] = tested on: RARb homodimer (NR concentration 270 nM)
Procedure, shortened: as §1

[10] = tested on: RARg:RXRa (NR concentration 270 nM, RXRa partner concentration 90 nM)
Procedure, shortened: as §1

[11] = tested on: RARg homodimer (NR concentration 270 nM)
Procedure, shortened: as §1

[12] = tested on: RXRa DBDmut IVT, anti-RXR (DBD mutation: RXRa K156A/R161A, NR concentration 90 nM)
Procedure, shortened: as §1

[13] = tested on: RXRa homodimer (NR concentration 180 nM)
Procedure, shortened: as §1

[14] = tested on: THRa:RXRa (NR concentration 90 nM, RXRa partner concentration 90 nM)
Procedure, shortened: as §1

[15] = tested on: THRa homodimer (NR concentration 90 nM)
Procedure, shortened: as §1

[16] = tested on: VDR homodimer (NR concentration 270 nM)
Procedure, shortened: as §1

[17] = tested on: VDR:RXRa (NR concentration 270 nM, RXRa partner concentration 90 nM)
Procedure, shortened: as §1

| Sequence | PBM binding z-score [1] | PBM binding z-score [2] | PBM binding z-score [3] | PBM binding z-score [4] | PBM binding z-score [5] | PBM binding z-score [6] | PBM binding z-score [7] | PBM binding z-score [8] | PBM binding z-score [9] | PBM binding z-score [10] | PBM binding z-score [11] | PBM binding z-score [12] | PBM binding z-score [13] | PBM binding z-score [14] | PBM binding z-score [15] | PBM binding z-score [16] | PBM binding z-score [17] |
| --- | --- | --- | --- | --- | --- | --- | --- | --- | --- | --- | --- | --- | --- | --- | --- | --- | --- |
| CTATGTAGGTTAAGGGGGTCACTCAGTTTGAAAG | 7.55 | 7.88 | 6 | 5.64 | 10.5 | 5.73 | 3.18 | 3.61 | 3.95 | 5.13 | 3.79 | 1.85 | 5.58 | 3.79 | 2.06 | 5.29 | – |
| CCGAGTAGGTTACCAGGGGGCATTCAGTGCGAAT | 3.65 | 4.24 | 1.99 | 4.73 | 5.81 | 2.91 | 0.502 | 2.33 | 2.4 | 2.93 | 2.52 | 0.717 | 2.06 | 3.68 | 0.758 | 3.64 | 4.94 |
| TCGAGTAGGTTGCGGGGGCATTCAGGGATGAAGA | 2.02 | 3.55 | 1.44 | 3.09 | 2.38 | 2.39 | 0.623 | 1.91 | 1.73 | 2.24 | 1.59 | 1.94 | 1.5 | 3.75 | 2.35 | 3.45 | 3.33 |
| CTGTGTAGGTTAAGGGGGTCATTCAGTTTGAAAG | 5.16 | 6.16 | 3.62 | 5.84 | 10.9 | 5.48 | 2.01 | 3.67 | 4.19 | 5.13 | 4.04 | 2.68 | 5.91 | 3.89 | 2.98 | 5.36 | 7.46 |
| CTATATAGGTTAAGGGGGTCATTCAGTTTGAAAG | 7.39 | 7.38 | 4.56 | 6.35 | 12.1 | 6.42 | 1.99 | 3.91 | 3.8 | 5.72 | 4.34 | 2.61 | 6.69 | 4.18 | 1.99 | 6.17 | – |
| CTATGTAGGTTAAGGGGTTCATTCAGTTTGAAAG | 6.98 | 6.85 | 1.79 | 5.14 | 12.3 | 3.12 | 1.25 | 1.82 | 1.75 | 1.88 | 1.04 | 2.79 | 2.55 | 1.92 | 0.473 | 7.01 | – |
| CCAAGTAGGTTACGAGGGGGCATTCAGTGCGAAT | 6.86 | 6.44 | 2.19 | 5.04 | 6.14 | 3.18 | 1.41 | 2.52 | 2.46 | 3.53 | 3.14 | 1.89 | 2.52 | 3.6 | 0.736 | 3.82 | – |
| CTATGTAGGTTAAGGGGGTCATTCCGTTTGAAAG | 7.72 | 7.69 | 3.57 | 5.52 | 4.83 | 5.89 | 1.49 | 3.33 | 3.76 | 5.11 | 4.02 | 2.32 | 5.96 | 3.58 | 1.83 | 5.23 | – |
| TCGAGTAGGTTACGGGAGCATTCAGGGATGAAGA | 2.84 | 3.32 | -0.122 | 0.0708 | -0.797 | 0.667 | -0.752 | 0.692 | -0.0117 | 0.484 | 0.553 | -0.267 | 0.792 | 1.89 | -0.885 | -0.591 | – |
| CTATGTAGGTTAAGGGGGTCAGTCAGTTTGAAAG | 7.45 | 7.33 | 3.02 | 4.52 | 6.85 | 4.15 | 0.767 | 3.2 | 3.63 | 4.2 | 3.72 | 1.75 | 4.08 | 3.17 | 1.89 | 3.99 | – |
| TCGAGTAGGTTACGGAGGCATTCAGGGATGAAGA | 3.09 | 3.05 | 0.325 | 0.0271 | -0.388 | 0.547 | -0.666 | 0.731 | 0.171 | 0.578 | 0.4 | -0.134 | 0.833 | 1.1 | -0.655 | -0.549 | – |
| CCGAGTAGGTTACGAGGGGGCATTCGGTGCGAAT | 3.74 | 4.36 | 1.85 | 4.83 | 4.05 | 2.98 | 0.224 | 2.22 | 2.06 | 3.04 | 2.32 | 0.865 | 2.22 | 3.76 | 0.298 | 3.61 | – |
| CCATGTAGGTTAAGGGGGTCATTCAGTTTGAAAG | 5.55 | 6.99 | 4.47 | 5.83 | 12.1 | 5.82 | 2.79 | 3.46 | 4.05 | 5.03 | 3.85 | 2.37 | 5.74 | 3.87 | 2.67 | 6.01 | – |
